# Assay results from PubChem BioAssay (NCATS).
# Inconclusive results are not listed. A number with no mark means an inactive call. Active and inactive are the calls of the source. The call rests on the fitted dose curve; in most records, active means well fitted curve in the direction sought with a large enough effect; inconclusive means small, poorly fitted or top-dose-only effect, or another doubt; inactive means no such curve, though single readings can be large; an effect the other way counts as inactive or inconclusive.
# Target: Rap guanine nucleotide exchange factor 3 (Homo sapiens) (UniProt O95398)
# Assay: Counterscreen qHTS for antagonist of cAMP-regulated guanine nucleotide exchange factor 3 (EPAC1) (AID 1645888);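 further: fluorescence loss as bound BODIPY-GDP is released from Rap1B; % of control where 0% means no effect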
# Conditions: Rap1B-BODIPY-GDP nucleotide exchange, fluorescence; series mostly up to 154 µM; activity change, negative = inhibition: at the top concentration
# In short: (§1)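 Rap1B–BODIPY-GDP (250 nM) with 50 uM GDP; compounds pin-transferred to 9.74 nM–152 uM final (activator) or from 7.32 nM upwards (inhibitor). Fluorescence Ex/Em 480/540 nm read at 5 and 30 min, then after adding cAMP or buffer, at room temperature.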
# Sequence of Rap guanine nucleotide exchange factor 3 (Homo sapiens) (O95398 whole entry, looked up): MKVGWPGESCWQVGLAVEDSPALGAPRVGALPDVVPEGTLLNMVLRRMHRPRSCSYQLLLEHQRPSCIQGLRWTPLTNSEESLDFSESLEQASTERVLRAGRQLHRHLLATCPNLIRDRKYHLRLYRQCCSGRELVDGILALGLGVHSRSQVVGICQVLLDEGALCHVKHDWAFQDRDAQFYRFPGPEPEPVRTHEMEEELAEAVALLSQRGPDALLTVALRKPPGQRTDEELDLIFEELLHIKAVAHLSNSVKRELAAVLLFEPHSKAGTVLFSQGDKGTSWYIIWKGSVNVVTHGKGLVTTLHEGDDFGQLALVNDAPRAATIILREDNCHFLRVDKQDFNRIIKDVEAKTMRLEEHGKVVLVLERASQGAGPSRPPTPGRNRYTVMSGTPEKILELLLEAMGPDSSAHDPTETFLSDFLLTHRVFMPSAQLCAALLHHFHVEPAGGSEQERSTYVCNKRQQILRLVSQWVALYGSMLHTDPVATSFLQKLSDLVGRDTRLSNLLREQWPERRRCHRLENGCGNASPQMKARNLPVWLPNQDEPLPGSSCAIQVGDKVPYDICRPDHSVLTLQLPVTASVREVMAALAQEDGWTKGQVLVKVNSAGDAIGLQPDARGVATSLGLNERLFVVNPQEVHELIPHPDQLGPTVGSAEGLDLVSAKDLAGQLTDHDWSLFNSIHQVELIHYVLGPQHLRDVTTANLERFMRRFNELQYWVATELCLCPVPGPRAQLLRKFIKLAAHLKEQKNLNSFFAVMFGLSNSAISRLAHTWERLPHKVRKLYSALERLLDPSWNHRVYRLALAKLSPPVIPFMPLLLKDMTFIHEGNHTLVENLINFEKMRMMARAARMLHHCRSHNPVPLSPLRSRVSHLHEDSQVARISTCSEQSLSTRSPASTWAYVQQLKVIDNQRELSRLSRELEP
row,Compound,"activity change, negative = inhibition"
1,CC1CN(c2nc3ccccc3cc2-c2ccccc2)CC(C)O1 (stereo not drawn),11.5%
2,COC(=O)c1cccc(F)c1C(=O)c1cccc2ccccc12,-6.13%
3,COC(=O)c1cn(S(=O)(=O)c2ccccc2)c2ccccc12,-8.12%
4,O=C1OC(c2ccccc2)(c2ccccc2)c2ccsc21,0.566%
5,Cc1oc2cc(Br)c(O)c(Br)c2c1-c1ccccc1,-15.2%
6,COc1ccc(S(=O)(=O)N2CCCC2)c(Cl)c1Cl,12.2% [at 30.8 µM]
7,Cn1ccc2c(N3CCCCCCC3)cc3c(c21)C1CCC3O1 (stereo not drawn),19.9%
8,COc1ccc(/C=C/C(=O)c2ccc(Cl)cc2)c(OC)c1,-1.09%
9,CCCCC1=C(C(=O)OCC)C(C(=O)OCC)Oc2ccccc21 (stereo not drawn),-14.5%
10,CC(OC(=O)c1ccccc1Oc1ccccc1)C(=O)NC1CC1 (stereo not drawn),0.144%
11,O=C(O)CCNC(=O)c1ccc(NC(=O)C(c2ccccc2)c2ccccc2)cc1,28.3%
12,CCC(=O)OC1CC(C)N(C(=O)c2ccccc2)c2ccc(C)cc21 (stereo not drawn),-14.8%
13,CNc1snc(C)c1C(=O)OCC(=O)Nc1ccc(C)cc1F,16.3%
14,COc1ccc2c(c1)CCc1c(C(=O)N3CCCc4ccccc43)noc1-2,5.78%
15,O=C(c1noc2c1CCc1ccccc1-2)N1CCCc2ccccc21,25.8%
16,CCOc1cc(C)c(S(=O)(=O)N2CCCCC2)cc1C,-14.6%
17,CCCCn1nnnc1C(c1cc2ccccc2o1)N1CCN(c2cc(C)nc3ccccc23)CC1 (stereo not drawn),11%
18,COCCN(CCOC)Cc1cc(=O)oc2cc(OC)c(Cl)cc12,-10.8% [at 30.8 µM]
19,COc1ccccc1N(C)c1cc2c(c3c1ccn3C)C1CCC2O1 (stereo not drawn),31.7%
20,CC1CCCN(C2(O)C(=O)Nc3c(C(F)(F)F)cccc32)C1 (stereo not drawn),-14.6% [at 30.8 µM]

row,Compound,"activity change, negative = inhibition"
1,COC(=O)C1=NN(c2ccccc2)C2(S1)SC(C(C)=O)=C(C)N2c1ccccc1 (stereo not drawn),7.33%
2,COC(=O)c1cn(C(=O)c2ccc(C)cc2C)c2ccccc12,16.4%
3,O=C(COc1ccc(Br)cc1Cl)c1ccc[nH]1,-0.507%
4,C=CCN(CC=C)Cc1cc(=O)oc2cc(C)cc(C)c12,-4% [at 30.8 µM]
5,Cc1ccn2c(-c3csc(NCc4ccccc4)n3)c(C)nc2c1,32.5%
6,COc1ccc(C2CC(=O)Oc3ccc(OC)cc32)cc1 (stereo not drawn),-2.08% [at 30.8 µM]
7,COc1cnc(-c2ccccc2)nc1Sc1ccccc1,17.8%
8,CC(=O)N1N=C2c3ccccc3CCC2C1c1cccs1 (stereo not drawn),-17.6% [at 30.8 µM]
9,Cc1ccc(O)c(C(=O)c2cc(C#N)c(=O)n(-c3nccs3)c2)c1,174%
10,Cc1cccc2c1NC(=O)C2(O)N1CCCC(C)C1 (stereo not drawn),5.46%
11,COc1cc(N)ccc1-c1cc2ccccc2oc1=O,-7.96%
12,O=C(c1ccccc1F)n1c2c(c3ccccc31)CCCC2,6.61%
13,COC(=O)c1cn(C(=O)c2ccc(OC)c(OC)c2)c2ccccc12,-11% [at 30.8 µM]
14,COC(=O)c1ccc2nc(-c3ccc(Cl)cc3)c(Cc3cccc(F)c3)n2c1,19.6%
15,COc1ccc(Cl)cc1NC(=O)CN1c2ccccc2CC1C (stereo not drawn),-20.7%
16,Cc1ccc(-c2nn3cnnc3c3ccccc23)cc1C,-44.9% [at 30.8 µM]
17,O=c1ccc(NS(=O)(=O)c2ccc(Cl)cc2)cn1Cc1ccc(Cl)c(Cl)c1,-11.2%
18,COc1ccc(C2CC(=O)Oc3cc(C)c(Cl)cc32)cc1 (stereo not drawn),1.08%
19,CC(C)CN(C(=O)c1ccco1)c1nc2ccccc2s1,-2.1%
20,COC(=O)c1ccc2nc(-c3ccc(F)cc3)c(Cc3ccsc3)n2c1,-9.08% [at 30.8 µM]

# Target: Rap guanine nucleotide exchange factor 3 (Homo sapiens) (UniProt O95398)
# Assay: Counterscreen qHTS for agonist of cAMP-regulated guanine nucleotide exchange factor 3 (EPAC1) (AID 1645889); further: nearly all actives have a fitted effect of over 40% in size; further: potency means the concentration at half of the fitted maximal effect; on activation: % of control where 0% means no effect
# Conditions: EPAC1 Rap1B-BODIPY-GDP exchange, fluorescence; series mostly up to 154 µM; activation: at the top concentration
# In short: as §1
Compound,activation,Potency
CC1CN(c2nc3ccccc3cc2-c2ccccc2)CC(C)O1 (stereo not drawn),0.421%,–
COc1ccc(S(=O)(=O)N2CCCC2)c(Cl)c1Cl,0.265% [at 30.8 µM],–
CCCCC1=C(C(=O)OCC)C(C(=O)OCC)Oc2ccccc21 (stereo not drawn),-44.5%,–
CC(OC(=O)c1ccccc1Oc1ccccc1)C(=O)NC1CC1 (stereo not drawn),13.6%,–
CCC(=O)OC1CC(C)N(C(=O)c2ccccc2)c2ccc(C)cc21 (stereo not drawn),10.7%,–
CNc1snc(C)c1C(=O)OCC(=O)Nc1ccc(C)cc1F,-8.31%,–
O=C(c1noc2c1CCc1ccccc1-2)N1CCCc2ccccc21,24.6%,–
CCOc1cc(C)c(S(=O)(=O)N2CCCCC2)cc1C,14.3%,–
COC(=O)c1cn(C(=O)c2ccc(C)cc2C)c2ccccc12,24.7%,–
Cc1ccc(O)c(C(=O)c2cc(C#N)c(=O)n(-c3nccs3)c2)c1,–,35.5 µM (active)
Cc1cccc2c1NC(=O)C2(O)N1CCCC(C)C1 (stereo not drawn),16.1%,–
Cc1ccc(-c2nn3cnnc3c3ccccc23)cc1C,5.84% [at 30.8 µM],–
CC(C)CN(C(=O)c1ccco1)c1nc2ccccc2s1,27.2%,–
